In all, about 33,000 sequences were measured (“e-score”: median about -0.053, highest 2% from about 0.38 on). For the sample, the highest values were picked, then their nearest neighbours and some sequences at random.
These sequences were tested against T1, SIX1 homeodomain (reference allele) (human, UniProt Q15475 108-198) (assay: universal protein binding microarray; Universal all-10-mer PBM (8x60K, AMADID 030236), 300 nM GST-tagged protein, Alexa Fluor 488 anti-GST; buffer, salt, pH and temperature not stated (as in Berger); high values mean tight binding). Conditions: protein: ivt; tags: N-terminal GST; dsDNA, one strand shown.
T1 sequence: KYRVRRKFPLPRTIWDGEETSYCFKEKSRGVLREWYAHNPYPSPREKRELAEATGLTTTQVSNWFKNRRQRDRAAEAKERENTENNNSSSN
Method in brief: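 Binding of GST-tagged homeodomains is given as 8-mer E-scores from the Universal PBM Analysis Suite. The proteins were produced by in vitro transcription/translation, quantified by anti-GST western blot against a recombinant GST standard curve, and applied in duplicate at 300 nM final concentration to universal 'all 10-mer' protein binding microarrays (8×60K format).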
Work on TATCGGCA yielded a binding signal of 0.244 ± 0.0173 E-score.
AGGTATAT gave a binding signal of 0.357 ± 0.03 E-score.
Work on CCATCTCA yielded a binding signal of 0.164 ± 0.00629 E-score.
Work on ATCAGCTG yielded a binding signal of 0.154 ± 0.0485 E-score.
ATGATCCG showed a binding signal of 0.452 ± 0.00636 E-score.
Sequence GACAGATC has a binding signal of 0.286 ± 0.0143 E-score.
AATACTCT showed a binding signal of 0.257 ± 0.089 E-score.
In the case of GATGAGCC, the binding signal is reported as 0.249 ± 0.0159 E-score.
Work on CCTGATAG yielded a binding signal of 0.266 ± 0.022 E-score.
Work on TCGCGACA yielded a binding signal of 0.193 ± 0.0437 E-score.
Sequence GATCCGAC has a binding signal of 0.389 ± 0.0403 E-score.
With ATACCGTC the binding signal was 0.396 ± 0.0211 E-score.
GGTATAGA gave a binding signal of 0.3008 ± 0.001 E-score.
CGTATACG was tested, and the binding signal was 0.317 ± 0.065 E-score.
AAACGATC was tested, and the binding signal was 0.216 ± 0.065 E-score.
Work on TACCTATA yielded a binding signal of 0.289 ± 0.0262 E-score.
With CACGTATA the binding signal was 0.304 ± 0.0586 E-score.
Work on TACAGGTA yielded a binding signal of 0.244 ± 0.0285 E-score.
AAACACCC gave a binding signal of 0.253 ± 0.0462 E-score.
In the case of CAGAACAA, the binding signal is reported as 0.176 ± 0.0355 E-score.
ATCTGATA gave a binding signal of 0.446 ± 0.0144 E-score.
AGAACATA was tested, and the binding signal was 0.152 ± 0.0261 E-score.
In the case of AGTATCAT, the binding signal is reported as 0.473 ± 0.0218 E-score.
Sequence AGACGGCA has a binding signal of 0.197 ± 0.0126 E-score.
Sequence ATACGGAT has a binding signal of 0.4254 ± 0.00356 E-score.
Sequence CCGGATCG has a binding signal of 0.417 ± 0.0468 E-score.
In the case of AACGGGAT, the binding signal is reported as 0.243 ± 0.0163 E-score.
CAAGGATC gave a binding signal of 0.351 ± 0.0137 E-score.
With ACCGATAC the binding signal was 0.453 ± 0.017 E-score.
With ACATGAGA the binding signal was 0.183 ± 0.0219 E-score.
Sequence ACGGATAA has a binding signal of 0.216 ± 0.0405 E-score.
Work on GATGGGTA yielded a binding signal of 0.223 ± 0.0133 E-score.
Sequence ACACCCAT has a binding signal of 0.271 ± 0.0323 E-score.
For TGGATCCA, the binding signal was 0.295 ± 0.0443 E-score.
Work on CCAGATAA yielded a binding signal of 0.234 ± 0.0252 E-score.
Work on ATCATTTG yielded a binding signal of 0.244 ± 0.0909 E-score.
ACACCATA gave a binding signal of 0.302 ± 0.022 E-score.
ACTAGTAT was tested, and the binding signal was 0.249 ± 0.0623 E-score.
With GGATATAA the binding signal was 0.352 ± 0.0244 E-score.
With CTGATCTA the binding signal was 0.2567 ± 0.000955 E-score.
Sequence GATAGCGA has a binding signal of 0.251 ± 0.00148 E-score.
Work on TGATCCCA yielded a binding signal of 0.3763 ± 0.00132 E-score.
ACTTGATA was tested, and the binding signal was 0.374 ± 0.0379 E-score.
For AAGATATC, the binding signal was 0.445 ± 0.0468 E-score.
Work on TCCCCTCA yielded a binding signal of 0.175 ± 0.0645 E-score.
For ACACCGTG, the binding signal was 0.277 ± 0.0223 E-score.
Sequence ACATATGA has a binding signal of 0.166 ± 0.0311 E-score.
With ATCATAAT the binding signal was 0.229 ± 0.0622 E-score.
In the case of TATCTGAA, the binding signal is reported as 0.153 ± 0.0196 E-score.
Work on ACGGGTAT yielded a binding signal of 0.435 ± 0.0111 E-score.
In the case of ATCTCAAG, the binding signal is reported as 0.215 ± 0.0235 E-score.
Work on TCTCACCA yielded a binding signal of 0.259 ± 0.00728 E-score.
For ATATTTGA, the binding signal was 0.173 ± 0.0606 E-score.
In the case of GTAGACAC, the binding signal is reported as 0.182 ± 0.0638 E-score.
In the case of AGTGATCG, the binding signal is reported as 0.25 ± 0.00845 E-score.
AGTGATCC showed a binding signal of 0.4519 ± 0.00218 E-score.
In the case of AAGTATTG, the binding signal is reported as 0.157 ± 0.085 E-score.
For ACGGTGAT, the binding signal was 0.181 ± 0.00713 E-score.
For CCGATATC, the binding signal was 0.457 ± 0.0156 E-score.
With GCGTATAA the binding signal was 0.16 ± 0.104 E-score.
Sequence GTGTCATA has a binding signal of 0.369 ± 0.0321 E-score.
ATCGCCTC showed a binding signal of 0.216 ± 0.0033 E-score.
With GATGGATA the binding signal was 0.3768 ± 0.0011 E-score.
GTATAGTA gave a binding signal of 0.285 ± 0.0663 E-score.
CCATCTGA gave a binding signal of 0.259 ± 0.0253 E-score.
With ATCTAGGG the binding signal was 0.187 ± 0.0244 E-score.
ATCAGACC showed a binding signal of 0.201 ± 0.00705 E-score.
AGGGTGAT was tested, and the binding signal was 0.366 ± 0.00952 E-score.
Work on AGCGATAG yielded a binding signal of 0.209 ± 0.0329 E-score.
With GACTATAC the binding signal was 0.237 ± 0.00521 E-score.
With AGATCATC the binding signal was 0.344 ± 0.0462 E-score.
CTCTCCCC showed a binding signal of 0.164 ± 0.0775 E-score.
ACCTGATC was tested, and the binding signal was 0.31 ± 0.0291 E-score.
In the case of AGTGATCA, the binding signal is reported as 0.313 ± 0.0131 E-score.
Work on ACAATATC yielded a binding signal of 0.309 ± 0.0486 E-score.
With CCCCTATA the binding signal was 0.198 ± 0.0352 E-score.
For AGATCGAT, the binding signal was 0.345 ± 0.0116 E-score.
For ACACGGGT, the binding signal was 0.23 ± 0.0432 E-score.
GGGATTAC was tested, and the binding signal was 0.167 ± 0.011 E-score.
In the case of CAGATTAA, the binding signal is reported as 0.217 ± 0.0579 E-score.
With GGGTATAA the binding signal was 0.375 ± 0.0497 E-score.
With CTAATCTC the binding signal was 0.175 ± 0.0194 E-score.
ATTATCAG showed a binding signal of 0.168 ± 0.0386 E-score.
CAAGGATA gave a binding signal of 0.342 ± 0.00822 E-score.
With ACCATACC the binding signal was 0.154 ± 0.0389 E-score.
Work on ATACCACC yielded a binding signal of 0.403 ± 0.00615 E-score.
